Structures can show the parent of a compound that is named as a salt.

For the test, the system named is Saccharomyces cerevisiae BY4741 SeMeCo community. As to the kind of experiment: z-score of subpopulation abundance vs DMSO median, subpopulation auxotrophic for LUM; higher = larger share of this subpopulation than in DMSO controls. The conditions noted are these: 10 µM; 24 h; SM minimal medium; subpopulation (auxotrophy): LUM. On the procedure:
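Fluorescent four-plasmid SeMeCo (self-establishing metabolically cooperating S. cerevisiae BY4741 community; plasmids pH-mRuby2, pL-mWasabi, pU-eCFP, pM-TagRFP657) was grown 24 h in minimal SM medium with each Selleck FDA-approved drug at 10 µM in 384-well plates. Cells were fixed and imaged by high-content confocal microscopy. For each auxotrophic subpopulation (and the prototroph), a z-score gives the deviation from the DMSO vehicle-control population median.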
In the case of `C#CCN[C@@H]1CCc2ccccc21` [Rasagiline Mesylate], the “z-score of subpopulation abundance” value is 0.19.
With `NS(=O)(=O)Cc1noc2ccccc12` [Zonisamide], the “z-score of subpopulation abundance” value is 1.7.
The result for `CCc1c(C)[nH]c2c1C(=O)C(CN1CCOCC1)CC2` (stereo not given) [Molindone hydrochloride] reads -0.28; that for `Fc1ccc(C(c2ccc(F)cc2)N2CCN(C/C=C/c3ccccc3)CC2)cc1` [Flunarizine 2HCl], 1.42; that for `Cn1c(=O)c2c(ncn2CC2OCCO2)n(C)c1=O` [Doxofylline], -0.24.
In the case of `NCCc1ccc(O)c(O)c1` [Dopamine HCl], the “z-score of subpopulation abundance” value was -0.34.
Consider `CNCCC(Oc1ccc(C(F)(F)F)cc1)c1ccccc1` (stereo not given) [Fluoxetine HCl], for which the “z-score of subpopulation abundance” value worked out at 0.21.
The figure for `C=CC1=C(C(=O)O)N2C(=O)[C@@H](NC(=O)/C(=N\OCC(=O)O)c3csc(N)n3)[C@H]2SC1` [Cefixime] is -1.01; for `C=C1c2cccc(O)c2C(O)=C2C(=O)[C@]3(O)C(O)=C(C(N)=O)C(=O)[C@@H](N(C)C)[C@@H]3[C@@H](O)[C@H]12` [Methacycline HCl] it is -0.23.
Regarding `Nc1ccc(S(=O)(=O)Nc2nccs2)cc1` [Sulfathiazole], the “z-score of subpopulation abundance” value was 0.11.
In the case of `C1CCN2C[C@@H]3C[C@@H](CN4CCCC[C@@H]34)[C@H]2C1` [(-)-Sparteine Sulfate], the “z-score of subpopulation abundance” value is -0.1.
Consider `O=C1CCc2cc(OCCCCc3nnnn3C3CCCCC3)ccc2N1` [Cilostazol], for which the “z-score of subpopulation abundance” value was -0.52.
Take `CC(C)[C@H](N)C(=O)OCCOCn1cnc2c(=O)nc(N)[nH]c21` [Valaciclovir HCl]: the “z-score of subpopulation abundance” value was -0.29.
Turning to `CO/N=C(\C(=O)N[C@@H]1C(=O)N2C(C(=O)OCOC(=O)C(C)(C)C)=C(/C=C\c3scnc3C)CS[C@H]12)c1csc(N)n1` [Cefditoren Pivoxil], the “z-score of subpopulation abundance” value is 1.12.
As to `NC[C@H]1O[C@H](O[C@H]2[C@H](O)[C@@H](O[C@H]3O[C@H](CO)[C@@H](O)[C@H](N)[C@H]3O)[C@H](N)C[C@@H]2N)[C@H](O)[C@@H](O)[C@@H]1O` [Kanamycin sulfate], the “z-score of subpopulation abundance” value was 0.52.
Regarding `CS(=O)(=O)Nc1ccc([N+](=O)[O-])cc1Oc1ccccc1` [Nimesulide], the “z-score of subpopulation abundance” value amounted to 0.62.
Take `CC1(C)S[C@@H]2[C@H](NC(=O)C(C(=O)O)c3ccccc3)C(=O)N2[C@H]1C(=O)O` (stereo not given in full) [Carbenicillin disodium]: the “z-score of subpopulation abundance” value is -0.76.
The figure for `Cc1ccccc1C(OCCN(C)C)c1ccccc1` (stereo not given) [Orphenadrine Citrate] is 0.36; for `CN1CCN(c2cc3c(cc2F)c(=O)c(C(=O)O)cn3-c2ccc(F)cc2)CC1` [Difloxacin hydrochloride] it is -0.26; for `CC1=C(C(=O)OCCN(Cc2ccccc2)c2ccccc2)C(c2cccc([N+](=O)[O-])c2)C(P2(=O)OCC(C)(C)CO2)=C(C)N1` (stereo not given) [Efonidipine] it is 2.5.
With `CCC[C@@H]1C[C@@H](C(=O)N[C@@H]([C@H]2O[C@H](SC)[C@H](O)[C@@H](O)[C@H]2O)[C@@H](C)O)N(C)C1` [Lincomycin Hydrochloride Monohydrate], the “z-score of subpopulation abundance” value turned out to be 0.4.
With `NC12CC3CC(CC(C3)C1)C2` [Amantadine HCl], the “z-score of subpopulation abundance” value was -0.72.
With `OCCN1CCN(CCCN2c3ccccc3Sc3ccc(Cl)cc32)CC1` [Perphenazine], the “z-score of subpopulation abundance” value was determined as 0.66.
For the molecule `Cc1c(S(=O)(=O)O)oc2c1C(=O)C(=O)c1c-2ccc2c1CCCC2(C)C` [Tanshinone IIA sulfonate (sodium)], the “z-score of subpopulation abundance” value was 1.3.
In the case of `COc1ccc2c(c1)c(CC(=O)OCC(=O)O)c(C)n2C(=O)c1ccc(Cl)cc1` [Acemetacin], the “z-score of subpopulation abundance” value is -0.15.
Take `Cc1cccc(C)c1NC(=O)C1CCCCN1C` (stereo not given) [Mepivacaine]: the “z-score of subpopulation abundance” value came to 0.08.
The result for `COCC1=C(C(=O)OC(C)OC(=O)OC(C)C)N2C(=O)[C@@H](NC(=O)/C(=N\OC)c3csc(N)n3)[C@H]2SC1` (stereo not given in full) [Cefpodoxime proxetil] reads 0.36; that for `Clc1ccc(C(Cn2ccnc2)OCc2c(Cl)cccc2Cl)c(Cl)c1` (stereo not given) [Isoconazole nitrate], -0.77.
Turning to `O=C1CCc2ccc(OCCCCN3CCN(c4cccc(Cl)c4Cl)CC3)cc2N1` [Aripiprazole], the “z-score of subpopulation abundance” value came out at 1.32.
The result for `Cc1c(Nc2ncccc2C(=O)O)cccc1C(F)(F)F` [Flunixin Meglumin] reads -0.14; that for `N[C@@H]1CCCCN(c2c(F)cc3c(=O)c(C(=O)O)cn(C4CC4)c3c2Cl)C1` [Besifloxacin HCl], -0.19; that for `COc1ccc2c(c1)c(CC(=O)O)c(C)n2C(=O)c1ccc(Cl)cc1` [Indomethacin], 0.47.
Consider `C[C@@H](CN1CC(=O)NC(=O)C1)N1CC(=O)NC(=O)C1` [Dexrazoxane HCl (ICRF-187, ADR-529)], for which the “z-score of subpopulation abundance” value is -0.98.
As to `CC(=O)OCC1=C(C(=O)O)N2C(=O)C(NC(=O)CSC(=NC(C)C)NC(C)C)C2SC1` (stereo not given) [Cefathiamidine], the “z-score of subpopulation abundance” value is -0.68.
The result for `COC(=O)Nc1nc2cc([S+]([O-])c3ccccc3)ccc2[nH]1` (stereo not given) [Oxfendazole] reads -0.67.
In the case of `CN(C)CCCC1(c2ccc(F)cc2)OCc2cc(C#N)ccc21` (stereo not given) [Citalopram HBr], the “z-score of subpopulation abundance” value is -0.03.
The result for `OC1(c2ccc(Cl)c(C(F)(F)F)c2)CCN(CCCC(c2ccc(F)cc2)c2ccc(F)cc2)CC1` [Penfluridol] reads 2.56.
For `C#C[C@]1(O)CC[C@H]2[C@@H]3CCC4=CCCC[C@@H]4[C@H]3C(=C)C[C@@]21CC` [Desogestrel], the “z-score of subpopulation abundance” value is -0.72.
As for `C[C@H]1[C@H](NC(=O)/C(=N\OC(C)(C)C(=O)O)c2csc(N)n2)C(=O)N1S(=O)(=O)O` [Aztreonam], the “z-score of subpopulation abundance” value was 0.97.
The figure for `Cc1c(-c2ccccc2)oc2c(C(=O)OCCN3CCCCC3)cccc2c1=O` [Flavoxate HCl] is 1.06.

The record behind these values is the supplement of paper PMC8975748.
